Source: PubChem BioAssay (NCATS)
Inconclusive results are not listed. Activity calls are given as the source filed them. Unless noted, the call rests on the fitted dose curve; in most records, active means well fitted curve in the direction sought with a large enough effect; inconclusive means small, poorly fitted or top-dose-only effect, or another doubt; inactive means no such curve, though single readings can be large; an effect the other way counts as inactive or inconclusive.

Experiments:
[1] = molecular target: Ferritin light chain (Equus caballus) (UniProt P02791); experiment: qHTS Validation Assay for Identification of Novel General Anesthetics (AID 2323); settings: horse apoferritin, anesthetic-site fluorescent probe displacement; series mostly up to 76.9 µM
In short: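 Normalized fluorescence response, scaled between free 1-AMA and 1-AMA/apoferritin complex, fitted to a four-parameter Hill equation for concentration-effect values. Binding mix: 10 uM horse-spleen apoferritin, 50% saturated 1-AMA in PBS; read 380/535 nm after 10 min.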

[2] = molecular target: ATP-dependent DNA helicase Q1 (Homo sapiens) (UniProt P46063); experiment: qHTS Validation Assay for Inhibitors of RecQ-Like Dna Helicase 1 (RECQ1) (AID 2353); settings: recombinant RECQ1 helicase DNA unwinding assay; series mostly up to 25.6 µM
In short: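 50 nM RECQ1T1 preincubated 15 min with compound in Tris pH 8.0 buffer with MgCl2, DTT, Tween-20 and 2.5 ug/ml poly(dI-dC); started with 200 nM TAMRA/BHQ-2 forked duplex and 2 mM ATP. Unwinding read as fluorescence (525/598 nm), two reads 2 h apart.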

[3] = Cytometric Cell-Based qHTS for Inhibitors of the mTORC1 Signaling Pathway in MEF (Tsc2-/-, p53-/-) Cells (AID 2660); settings: mTORC1 pathway cytometry; series mostly up to 38.3 µM;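 further: percent of cells above a phospho-rpS6 to PI ratio cutoff in each well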
In short: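 Percent of cells positive for normalized phospho-S6 staining is reported, with the cutoff set from rapamycin (7.5 nM) versus DMSO wells. Tsc2-/-, p53-/- MEFs received compound for 24 hrs.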

[4] = High Content Imaging Cell-Based qHTS for Inhibitors of the mTORC1 Signaling Pathway in MEF (Tsc2-/-, p53-/-) Cells (AID 2666); settings: at 38.3 µM (top of the series);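 further: percent of cells scored positive for phospho-rpS6 Ser235/236 immunostaining by imaging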
In short: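 Phospho-rpS6 (Ser235/236) immunofluorescence, normalized and scored as % positive cells using rapamycin and DMSO controls, was read in empty-vector Tsc2-/-, p53-/- MEFs after 24 h compound exposure at 37 C; propidium iodide counted cells.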

[5] = High Content Imaging Cell-Based qHTS for Inhibitors of the mTORC1 Signaling Pathway in MEF Cells (AID 2667); settings: series mostly up to 38.3 µM;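 further: Tsc2-/- p53-/- MEFs stably re-expressing wild-type Tsc2 exposed 24 h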
In short: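 WT MEFs (Tsc2-/-, p53-/- re-expressing Tsc2), in DMEM + 10% FBS, were treated with compound for 24 h at 37 C. Cells were then fixed and stained for phospho-rpS6 Ser235/236 with propidium iodide as cell count. Values are % positive cells, with thresholds set against rapamycin-treated cells.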

[6] = Cytometry Cell-Based qHTS for Inhibitors of the mTORC1 Signaling Pathway in MEF cells (AID 2668); settings: mTORC1 pathway readout; series mostly up to 38.3 µM;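 further: Tsc2-/- p53-/- mouse embryonic fibroblasts stably re-expressing wild-type Tsc2; percent cells positive for phospho-rpS6 Ser235/236 relative to propidium iodide stain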
In short: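 In MEFs grown in DMEM + 10% FBS, a 24 hrs compound exposure preceded imaging of phospho-rpS6 Ser235/236 by laser-scanning cytometry.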

[7] = Validation screen for small molecules that induce DNA re-replication in MCF 10A normal breast cells (AID 463097); settings: MCF 10A cells, DNA re-replication phenotype imaging; series mostly up to 46.1 µM; further: nearly all actives have a fitted effect of over 60% in size
In short: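 Following 48 hr compound incubation (37 C, 5% CO2), MCF 10A cells receive Hoechst for 40 min at 37 C. Nuclei are then scanned (excitation 405 nm, emission 500-530 nm) for total fluorescence intensity.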

[8] = molecular target: Ubiquitin carboxyl-terminal hydrolase 2 (Homo sapiens) (UniProt O75604); experiment: qHTS Validation Assay for Inhibitors of Ubiquitin-specific Protease USP2a Using CHOP2 as the Reporter (AID 463106); settings: USP2a cleavage of CHOP2 reporter, enzymatic; series mostly up to 38.3 µM
In short: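 USP2 core (10 nM final) was preincubated with compound 30 min at RT in pH 8.0 Tris/CaCl2/beta-ME/CHAPS buffer. Ub-CHOP2 and reporter substrate (25 nM final each) were then added, with fluorescence (Ex 485/Em 531) read after 60 min. Data were normalized to NEM full inhibition and fitted to concentration-response curves.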

[9] = molecular target: DNA polymerase III PolC-type (Bacillus subtilis (strain 168)) (UniProt P13267); experiment: qHTS Validation Assay for the Inhibitors of DNA Replication in Gram-Positive Bacteria (AID 485295); settings: Gram-positive bacterial DNA replication assay; series mostly up to 57.1 µM;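 further: reconstituted holoenzyme with PolC plus beta clamp SSB and primase; PicoGreen fluorescence of double-stranded DNA made on primed circular M13 template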
In short: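 Inhibition of DNA synthesis by the reconstituted PolC holoenzyme, monitored through PicoGreen staining of dsDNA formed from ssM13Gori, dNTPs and NTPs, with compound preincubation and room-temperature reaction.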

[10] = molecular target: Tumor susceptibility gene 101 protein (Homo sapiens) (UniProt Q99816); experiment: qHTS Validation Assay for Iinhibitors of HIV-1 Budding by Blocking the Interaction of PTAP/TSG101 (AID 485342; calls by dose curve); settings: TSG101-PTAP binding, fluorescence polarization, 4-point titration; series mostly up to 115 µM
In short: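 Compound wells held the Tsg101 binding domain (10 uM) and a FITC-conjugated PTAP peptide (50 nM) in buffer at pH 7.5 containing 0.15 M NaCl and 0.01% Tween 20; polarization was recorded after 20 min, r.t.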

[11] = qHTS Validation Assay to Find Inhibitors of Chronic Active B-Cell Receptor Signaling (AID 485345; active means well fitted curve in the direction sought with a large enough effect in the main read-out, with a control signal flat, not every such curve was filed as active); settings: ABC-DLBCL cells, chronic BCR signaling reporter, CBG luciferase; series mostly up to 46.1 µM
In short: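 TMD8 ABC-DLBCL cells stably carrying doxycycline-inducible IkappaBalpha–green luciferase fusion plus unfused red luciferase; compounds 46 uM to 3 nM, 4 h at 37C with doxycycline. Corrected green/red luminescence ratio normalized to 10 uM MG-132 and basal cell wells; curves fitted.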

[12] = molecular target: Beta-2 adrenergic receptor (Homo sapiens) (UniProt P07550); experiment: qHTS validation assay of beta-arrestin-biased ligands of beta2-adrenergic receptor (AID 485366); settings: cell-based beta-arrestin recruitment to ADRB2, qHTS; series mostly up to 46.1 µM
In short: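 Luminescence from a tTA-responsive luciferase, induced when recombinant beta-arrestin is recruited to recombinant beta2-AR, served as the agonism signal. Cells were exposed to compound for 18 hr at 37 degrees C; titrations spanned up to 46 microM.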

[13] = molecular target: ATP-dependent 6-phosphofructokinase (Trypanosoma brucei brucei) (UniProt O15648); experiment: qHTS Validation Assay to Find Inhibitors of T. brucei phosphofructokinase (AID 485368); settings: T. brucei PFK enzyme assay, qHTS 7-point titration; series mostly up to 57.5 µM
In short: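 Activity was normalized between 1x (1.25 nM) PFK wells as no inhibition and enzyme-free wells as full inhibition, from luminescence after ADP-Glo detection of ADP made from 0.5 mM F6P and 0.1 mM ATP over 45 min.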

[14] = Quantitative high throughput screen for delayed death inhibitors of the malarial parasite plastid, 96 hour incubation (AID 488745); settings: Plasmodium falciparum growth; series mostly up to 28.7 µM; further: nearly all actives have a fitted effect of over 70% in size
In short: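 Luciferase-expressing P. falciparum in erythrocytes (2% hematocrit, 0.1% parasitemia) incubated with compound for 96 h at 37 C, 5% CO2, in RPMI 1640 with 0.5% Albumax. Growth inhibition read as decreased luminescence.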

[15] = Quantitative high throughput screen for delayed death inhibitors of the malarial parasite plastid, 48 hour incubation (AID 488752); settings: Plasmodium falciparum growth; series mostly up to 28.7 µM; further: nearly all actives have a fitted effect of over 65% in size; further: potency means the concentration at half of the fitted maximal effect
In short: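 Erythrocytes infected with firefly luciferase-expressing P. falciparum (2% hematocrit, 0.1% parasitemia) cultured with compound for 48 h at 37 C, 5% CO2, in RPMI 1640/0.5% Albumax. Growth inhibition read as loss of luminescence.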

[16] = molecular target: Thioredoxin reductase 1, cytoplasmic (Rattus norvegicus) (UniProt O89049); experiment: qHTS Assay for Substrates of Mammalian Selenoprotein Thioredoxin Reductase 1 (TrxR1) (AID 488772); settings: purified TrxR1, NADPH consumption substrate assay; series mostly up to 57.1 µM;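 further: NADPH fluorescence in the first read after selenite addition and not the 8 min delta; a drop in NADPH fluorescence below the no-compound background marks a TrxR1 substrate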
In short: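 Quantitative HTS in Tris-HCl buffer at pH 7.5 with EDTA and Tween-20, using rat TrxR1, 400 uM NADPH and 400 uM selenite (final). A fall in initial NADPH fluorescence relative to background marked substrate behaviour.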

[17] = molecular target: Thioredoxin reductase 1, cytoplasmic (Rattus norvegicus) (UniProt O89049); experiment: qHTS Assay for Inhibitors of Mammalian Selenoprotein Thioredoxin Reductase 1 (TrxR1) (AID 488773); settings: purified TrxR1 enzyme activity; Potency: inhibition; series mostly up to 57.1 µM;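 further: drop in NADPH fluorescence over an 8 min run after selenite addition; nearly all actives have a fitted effect of over 40% in size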
In short: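 Steps: enzyme (90 nM) plus NADPH (400 uM final), 5 min at ~22 deg C; compound added, 15 min; selenite (400 uM final) added; fluorescence followed for 8 min. Concentration-response curves derived from the normalized delta values.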

[18] = qHTS Assay for Modulators of Human Peripheral Myelin Protein 22 (PMP22) Expression/Activity (AID 1967; active means well fitted curve in the direction sought with a large enough effect in the signal ratio; the % refers to the signal ratio); settings: Cell-based PMP22 reporter, dual-color luciferase ratio, 0% = compound-free control cells, mouse Pmp22 promoter in mouse Schwann cells; series mostly up to 115 µM
In short: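 Engineered MSC80 cells, Pmp22-promoter green and EF-alpha red luciferase reporters; 24h compound treatment at 37 °C. Concentration-response fits on green, red and ratio signals, each overlap-corrected, with %Activity normalized to untreated wells.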

[19] = qHTS Assay for Identification of Small Molecule Inducers of Hypoxia Response (AID 2120; active means well fitted curve in the direction sought with a large enough effect in the signal ratio, with a control signal flat, not every such curve was filed as active; the % refers to the signal ratio); settings: hypoxia response reporter cells, beta-lactamase ratio readout; series mostly up to 104 µM
In short: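 HRE-bla ME-180 cells in Opti-MEM with 0.5% dialyzed FBS, pre-plated 4-5 h, then compound titration for 17 h at 37 degrees Celsius. CCF4 loaded 2.5 h at room temperature; 460/530 nm ratio gave %Activity and AC50 for induction.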

[20] = molecular target: RecQ-like DNA helicase BLM (Homo sapiens) (UniProt P54132); experiment: qHTS Validation Assay for Inhibitors of Bloom's syndrome helicase (BLM) (AID 2364); settings: BLM helicase DNA unwinding, fluorescence, in vitro; series mostly up to 57.1 µM
In short: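 50 nM BLM preincubated 15 min at room temperature with compound in pH 8.0 Tris buffer containing 2.5 ug/ml poly(dI-dC); started with 200 nM TAMRA/BHQ-2 forked duplex and 2 mM ATP (final). Unwinding read as TAMRA fluorescence increase, two reads 2 h apart.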

Measured: Potency

Thioredoxin reductase 1, cytoplasmic (Rattus norvegicus), sequence (O89049 whole entry, looked up): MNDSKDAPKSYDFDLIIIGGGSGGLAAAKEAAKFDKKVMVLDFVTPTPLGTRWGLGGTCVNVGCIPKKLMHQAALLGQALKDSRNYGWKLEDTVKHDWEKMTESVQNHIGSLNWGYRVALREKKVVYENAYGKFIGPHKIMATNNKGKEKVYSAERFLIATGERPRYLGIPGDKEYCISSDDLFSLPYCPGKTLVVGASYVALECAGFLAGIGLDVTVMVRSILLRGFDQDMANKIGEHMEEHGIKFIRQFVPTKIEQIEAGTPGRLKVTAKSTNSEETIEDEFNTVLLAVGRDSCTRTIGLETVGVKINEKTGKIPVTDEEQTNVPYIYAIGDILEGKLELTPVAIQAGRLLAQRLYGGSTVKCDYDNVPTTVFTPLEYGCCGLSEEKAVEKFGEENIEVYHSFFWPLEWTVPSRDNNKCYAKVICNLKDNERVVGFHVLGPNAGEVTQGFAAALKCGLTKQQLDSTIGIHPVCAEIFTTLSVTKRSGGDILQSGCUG
Tumor susceptibility gene 101 protein (Homo sapiens), sequence (Q99816 whole entry, looked up, the tested form may be a part): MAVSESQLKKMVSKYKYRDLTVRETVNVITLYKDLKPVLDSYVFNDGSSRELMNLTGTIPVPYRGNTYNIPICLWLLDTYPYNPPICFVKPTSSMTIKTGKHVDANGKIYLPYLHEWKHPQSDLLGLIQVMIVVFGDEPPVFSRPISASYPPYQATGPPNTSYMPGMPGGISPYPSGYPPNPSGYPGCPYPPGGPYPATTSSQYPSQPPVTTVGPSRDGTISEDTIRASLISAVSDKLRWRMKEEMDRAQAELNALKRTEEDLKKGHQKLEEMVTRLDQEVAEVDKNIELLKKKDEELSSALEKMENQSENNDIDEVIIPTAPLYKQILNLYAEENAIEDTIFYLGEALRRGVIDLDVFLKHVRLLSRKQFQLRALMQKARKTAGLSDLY
ATP-dependent 6-phosphofructokinase (Trypanosoma brucei brucei), sequence (O15648 whole entry, looked up): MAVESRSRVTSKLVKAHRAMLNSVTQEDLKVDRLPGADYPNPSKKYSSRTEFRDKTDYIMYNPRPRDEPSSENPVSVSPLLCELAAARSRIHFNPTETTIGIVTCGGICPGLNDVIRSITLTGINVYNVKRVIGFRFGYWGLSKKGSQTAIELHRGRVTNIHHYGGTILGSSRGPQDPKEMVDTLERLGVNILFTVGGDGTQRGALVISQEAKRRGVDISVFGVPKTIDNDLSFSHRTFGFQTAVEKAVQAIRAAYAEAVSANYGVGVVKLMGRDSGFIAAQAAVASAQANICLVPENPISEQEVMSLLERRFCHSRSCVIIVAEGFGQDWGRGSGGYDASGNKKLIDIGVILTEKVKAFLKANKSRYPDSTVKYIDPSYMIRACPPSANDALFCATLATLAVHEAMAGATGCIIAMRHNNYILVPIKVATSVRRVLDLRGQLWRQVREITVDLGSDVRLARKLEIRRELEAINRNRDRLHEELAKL
RecQ-like DNA helicase BLM (Homo sapiens), sequence (P54132 whole entry, looked up): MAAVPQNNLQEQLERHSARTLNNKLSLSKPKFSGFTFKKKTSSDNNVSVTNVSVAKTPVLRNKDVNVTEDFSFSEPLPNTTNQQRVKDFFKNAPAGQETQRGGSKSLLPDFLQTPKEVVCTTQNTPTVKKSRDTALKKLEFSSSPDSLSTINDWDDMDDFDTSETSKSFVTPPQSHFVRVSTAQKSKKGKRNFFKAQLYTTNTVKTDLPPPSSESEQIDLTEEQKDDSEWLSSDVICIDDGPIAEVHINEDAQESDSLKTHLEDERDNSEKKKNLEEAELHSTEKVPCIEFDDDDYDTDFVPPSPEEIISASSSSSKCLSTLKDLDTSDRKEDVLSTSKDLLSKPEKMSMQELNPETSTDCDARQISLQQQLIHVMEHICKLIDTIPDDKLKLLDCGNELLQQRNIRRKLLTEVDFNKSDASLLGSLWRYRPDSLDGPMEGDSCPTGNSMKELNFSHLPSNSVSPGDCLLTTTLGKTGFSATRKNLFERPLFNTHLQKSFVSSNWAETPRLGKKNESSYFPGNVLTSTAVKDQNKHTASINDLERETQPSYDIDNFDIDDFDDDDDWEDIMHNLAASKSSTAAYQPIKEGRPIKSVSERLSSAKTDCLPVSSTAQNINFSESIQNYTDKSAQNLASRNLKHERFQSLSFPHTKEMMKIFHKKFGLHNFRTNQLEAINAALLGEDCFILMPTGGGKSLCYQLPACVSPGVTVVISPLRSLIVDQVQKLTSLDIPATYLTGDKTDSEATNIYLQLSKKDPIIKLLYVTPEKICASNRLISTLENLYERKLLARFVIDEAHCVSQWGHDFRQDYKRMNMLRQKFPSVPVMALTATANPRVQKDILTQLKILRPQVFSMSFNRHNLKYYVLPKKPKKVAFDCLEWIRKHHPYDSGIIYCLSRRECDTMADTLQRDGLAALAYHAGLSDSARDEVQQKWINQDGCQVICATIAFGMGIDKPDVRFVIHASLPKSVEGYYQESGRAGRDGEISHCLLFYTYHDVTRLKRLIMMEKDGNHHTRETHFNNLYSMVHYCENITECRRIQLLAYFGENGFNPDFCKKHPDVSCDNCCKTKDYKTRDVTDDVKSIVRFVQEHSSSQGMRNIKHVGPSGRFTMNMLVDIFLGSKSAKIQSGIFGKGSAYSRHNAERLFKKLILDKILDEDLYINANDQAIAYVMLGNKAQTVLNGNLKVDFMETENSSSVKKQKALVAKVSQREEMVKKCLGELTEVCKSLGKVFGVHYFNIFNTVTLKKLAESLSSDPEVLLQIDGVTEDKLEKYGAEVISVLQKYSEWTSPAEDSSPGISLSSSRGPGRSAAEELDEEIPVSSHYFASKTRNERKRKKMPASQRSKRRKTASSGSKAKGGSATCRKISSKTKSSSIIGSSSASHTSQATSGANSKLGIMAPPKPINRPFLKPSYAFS
ATP-dependent DNA helicase Q1 (Homo sapiens), sequence (P46063 whole entry, looked up): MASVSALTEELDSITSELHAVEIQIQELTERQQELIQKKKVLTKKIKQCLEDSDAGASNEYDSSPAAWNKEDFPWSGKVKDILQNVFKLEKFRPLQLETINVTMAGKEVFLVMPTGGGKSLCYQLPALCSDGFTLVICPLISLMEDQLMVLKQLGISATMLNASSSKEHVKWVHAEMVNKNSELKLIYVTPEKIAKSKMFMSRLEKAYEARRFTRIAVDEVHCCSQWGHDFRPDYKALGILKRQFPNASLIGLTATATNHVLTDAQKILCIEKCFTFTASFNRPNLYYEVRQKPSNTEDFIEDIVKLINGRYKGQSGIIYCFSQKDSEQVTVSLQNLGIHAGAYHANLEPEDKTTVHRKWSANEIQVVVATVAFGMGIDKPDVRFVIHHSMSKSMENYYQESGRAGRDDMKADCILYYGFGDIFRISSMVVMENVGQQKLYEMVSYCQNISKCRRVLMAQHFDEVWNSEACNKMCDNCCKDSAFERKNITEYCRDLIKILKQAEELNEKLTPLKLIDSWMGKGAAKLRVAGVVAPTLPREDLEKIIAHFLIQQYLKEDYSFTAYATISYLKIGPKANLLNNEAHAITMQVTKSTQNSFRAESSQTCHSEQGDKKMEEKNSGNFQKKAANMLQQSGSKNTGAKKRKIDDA
DNA polymerase III PolC-type (Bacillus subtilis (strain 168)), sequence (P13267 whole entry, looked up): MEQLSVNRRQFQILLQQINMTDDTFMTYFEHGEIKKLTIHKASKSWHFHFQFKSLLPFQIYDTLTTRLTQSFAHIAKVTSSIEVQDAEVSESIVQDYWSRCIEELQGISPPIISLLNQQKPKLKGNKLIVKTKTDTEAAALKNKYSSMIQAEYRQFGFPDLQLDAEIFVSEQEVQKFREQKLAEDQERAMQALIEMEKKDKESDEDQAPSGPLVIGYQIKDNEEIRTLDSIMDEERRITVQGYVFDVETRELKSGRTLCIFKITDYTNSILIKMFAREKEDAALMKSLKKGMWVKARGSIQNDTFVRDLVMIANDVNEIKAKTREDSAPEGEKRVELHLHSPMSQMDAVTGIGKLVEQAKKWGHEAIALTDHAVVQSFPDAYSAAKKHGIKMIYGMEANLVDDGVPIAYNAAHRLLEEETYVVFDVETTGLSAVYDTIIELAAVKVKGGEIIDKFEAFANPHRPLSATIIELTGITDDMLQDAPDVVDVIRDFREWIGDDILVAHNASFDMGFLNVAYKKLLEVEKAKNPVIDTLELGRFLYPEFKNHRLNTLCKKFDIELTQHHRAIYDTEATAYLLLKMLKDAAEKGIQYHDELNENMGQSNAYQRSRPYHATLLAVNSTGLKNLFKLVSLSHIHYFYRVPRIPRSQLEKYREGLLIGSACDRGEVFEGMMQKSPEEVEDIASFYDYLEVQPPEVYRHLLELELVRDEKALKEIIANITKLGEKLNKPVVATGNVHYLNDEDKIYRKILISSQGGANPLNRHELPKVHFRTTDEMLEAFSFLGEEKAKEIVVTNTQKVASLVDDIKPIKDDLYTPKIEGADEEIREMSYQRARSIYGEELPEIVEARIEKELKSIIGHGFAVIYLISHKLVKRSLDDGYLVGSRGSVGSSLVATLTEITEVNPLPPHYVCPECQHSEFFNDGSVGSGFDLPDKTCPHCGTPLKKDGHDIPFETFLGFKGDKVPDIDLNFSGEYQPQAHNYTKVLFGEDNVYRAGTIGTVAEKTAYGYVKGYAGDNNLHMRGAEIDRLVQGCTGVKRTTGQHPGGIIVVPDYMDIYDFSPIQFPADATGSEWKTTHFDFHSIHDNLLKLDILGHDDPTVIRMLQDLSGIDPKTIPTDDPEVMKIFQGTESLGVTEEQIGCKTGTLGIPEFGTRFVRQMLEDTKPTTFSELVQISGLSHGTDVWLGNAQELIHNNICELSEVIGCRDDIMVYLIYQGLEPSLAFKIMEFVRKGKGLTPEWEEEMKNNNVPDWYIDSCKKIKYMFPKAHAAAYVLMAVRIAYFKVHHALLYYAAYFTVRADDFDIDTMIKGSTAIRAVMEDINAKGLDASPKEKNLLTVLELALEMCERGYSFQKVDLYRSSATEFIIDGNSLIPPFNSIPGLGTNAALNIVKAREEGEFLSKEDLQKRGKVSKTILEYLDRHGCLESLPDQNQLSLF
Ferritin light chain (Equus caballus), sequence (P02791 2-175 limits assumed): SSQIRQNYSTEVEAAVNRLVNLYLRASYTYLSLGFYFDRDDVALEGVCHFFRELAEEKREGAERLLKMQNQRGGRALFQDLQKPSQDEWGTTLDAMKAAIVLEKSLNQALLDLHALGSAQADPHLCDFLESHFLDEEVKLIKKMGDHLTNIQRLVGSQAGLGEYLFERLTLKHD

CNC[C@H](O)c1cccc(O)c1
not listed: [18] | [19] | [20]
inactive: all other assays above

NS(=O)(=O)c1cc2c(cc1Cl)NC=NS2(=O)=O
not listed: [13] | [20]
inactive: all other assays above

Cc1ccccc1C(OCCN(C)C)c1ccccc1 (centres undefined)
not listed: [18] | [19] | [20]
inactive: all other assays above

C1COC(NC(C2CC2)C2CC2)=N1
not listed: [7] | [14] | [18] | [19]
inactive: all other assays above

CN1CCN(CCCN2c3ccccc3Sc3ccc(C(F)(F)F)cc32)CC1
active: [15] 9.28 µM
not listed: [3] | [4] | [6] | [7] | [11] | [14] | [18] | [19]
inactive: all other assays above

O=c1[nH]cnc2[nH]ncc12
not listed: [18] | [19] | [20]
inactive: all other assays above

CC(C)(C)NCC(O)c1ccc(O)c(CO)c1 (centres undefined)
not listed: [12] | [18] | [19]
inactive: all other assays above
